In PubChem BioAssay:
Unmarked numbers belong to inactive results. The source made the active and inactive calls.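 How the source made its calls, unless noted: active means mean inhibition over 43.08%, the solvent-only control mean plus 3 SD; inactive means the rest.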

Key:
[1] = target: Nuclear receptor coactivator 3 (Homo sapiens) (UniProt Q9Y6Q9); assay: SRC3 coactivator transcriptional activity inhibitors, confirmation, cell-based, luminescence, quadruplicate (AID 588792); conditions: HEK293 GAL4-SRC3 luciferase reporter, at 3.6 µM, active compounds read high;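 further: 0% = DMSO treated cells and 100% = gossypol at 36 µM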
[2] = test system: transactivating tegument protein VP16 (Human herpesvirus 1), Gal4-VP16 luciferase reporter; assay: VP16 transactivation inhibitors, counter-screen for SRC3 inhibitor project, cell-based, luminescence, high throughput (AID 588794; in the data active means inhibition above about 30%); conditions: mammalian cells, VP16-driven luciferase reporter luminescence; at 3.6 µM; active compounds read high
[3] = StAR promoter reporter inhibitors, counter-screen for LRH-1 inverse agonist project, cell-based, luminescence, high throughput (AID 651611; in the data active means inhibition above about 28%); conditions: StAR promoter luciferase reporter counterscreen, at 3.6 µM, active compounds read high
[4] = target: Nuclear receptor subfamily 5 group A member 2 (Homo sapiens) (UniProt O00482); assay: LRH-1 (NR5A2) inverse agonists, retest, confirmation, cell-based, luminescence (AID 651613; in the data active means inhibition above about 42%;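 further: HEK293T cells co-transfected with LRH-1 and StAR promoter luciferase reporter; 0% = vehicle wells and 100% = parental cells lacking receptor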); conditions: cell-based LRH-1 luciferase reporter, inverse agonism; at 3.6 µM; active compounds read high
[5] = target: Steroidogenic factor 1 (Homo sapiens) (UniProt Q13285); assay: SF1 (NR5A1) inverse agonists, counter-screen for LRH-1 inverse agonist project, cell-based, luminescence, high throughput (AID 651614; in the data active means inhibition above about 44%;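 further: cells cotransfected with StAR promoter reporter and SF1 expression vector; 0% = vehicle on cells with receptor and 100% = vehicle on cells lacking receptor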); conditions: cell-based SF1 luciferase reporter, at 3.6 µM, active compounds read high
[6] = VP16 transactivation reporter inhibitors, counter-screen for LRH-1 inverse agonist project, cell-based, luminescence, high throughput (AID 651615; in the data active means inhibition above about 33%); conditions: Gal4-VP16 luciferase reporter cells, at 3.6 µM, active compounds read high
[7] = test system: transactivating tegument protein VP16 (Human herpesvirus 1); assay: VP16 transactivation reporter inhibitors, counter-screen for SRC2 inhibitor project, cell-based, luminescence, single concentration (AID 652007; in the data active means inhibition above about 36%); conditions: cell-based VP16 transactivation luciferase reporter, at 8.9 µM, active compounds read high
[8] = target: Nuclear receptor coactivator 2 (Homo sapiens) (UniProt Q15596); assay: SRC2 coactivator transcriptional activity inhibitors, confirmation, cell-based, luminescence, HEK293, triplicate (AID 652008;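 active means mean inhibition above 46.5%, the solvent-only control mean plus 3 SD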;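 further: 0% = DMSO-treated cells and 100% = Gossypol at 36 µM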); conditions: HEK293 GAL4-SRC2 luciferase reporter, at 8.9 µM, active compounds read high
Chain of Nuclear receptor coactivator 2 (Homo sapiens) (Q15596 whole entry, looked up, the tested form may be a part): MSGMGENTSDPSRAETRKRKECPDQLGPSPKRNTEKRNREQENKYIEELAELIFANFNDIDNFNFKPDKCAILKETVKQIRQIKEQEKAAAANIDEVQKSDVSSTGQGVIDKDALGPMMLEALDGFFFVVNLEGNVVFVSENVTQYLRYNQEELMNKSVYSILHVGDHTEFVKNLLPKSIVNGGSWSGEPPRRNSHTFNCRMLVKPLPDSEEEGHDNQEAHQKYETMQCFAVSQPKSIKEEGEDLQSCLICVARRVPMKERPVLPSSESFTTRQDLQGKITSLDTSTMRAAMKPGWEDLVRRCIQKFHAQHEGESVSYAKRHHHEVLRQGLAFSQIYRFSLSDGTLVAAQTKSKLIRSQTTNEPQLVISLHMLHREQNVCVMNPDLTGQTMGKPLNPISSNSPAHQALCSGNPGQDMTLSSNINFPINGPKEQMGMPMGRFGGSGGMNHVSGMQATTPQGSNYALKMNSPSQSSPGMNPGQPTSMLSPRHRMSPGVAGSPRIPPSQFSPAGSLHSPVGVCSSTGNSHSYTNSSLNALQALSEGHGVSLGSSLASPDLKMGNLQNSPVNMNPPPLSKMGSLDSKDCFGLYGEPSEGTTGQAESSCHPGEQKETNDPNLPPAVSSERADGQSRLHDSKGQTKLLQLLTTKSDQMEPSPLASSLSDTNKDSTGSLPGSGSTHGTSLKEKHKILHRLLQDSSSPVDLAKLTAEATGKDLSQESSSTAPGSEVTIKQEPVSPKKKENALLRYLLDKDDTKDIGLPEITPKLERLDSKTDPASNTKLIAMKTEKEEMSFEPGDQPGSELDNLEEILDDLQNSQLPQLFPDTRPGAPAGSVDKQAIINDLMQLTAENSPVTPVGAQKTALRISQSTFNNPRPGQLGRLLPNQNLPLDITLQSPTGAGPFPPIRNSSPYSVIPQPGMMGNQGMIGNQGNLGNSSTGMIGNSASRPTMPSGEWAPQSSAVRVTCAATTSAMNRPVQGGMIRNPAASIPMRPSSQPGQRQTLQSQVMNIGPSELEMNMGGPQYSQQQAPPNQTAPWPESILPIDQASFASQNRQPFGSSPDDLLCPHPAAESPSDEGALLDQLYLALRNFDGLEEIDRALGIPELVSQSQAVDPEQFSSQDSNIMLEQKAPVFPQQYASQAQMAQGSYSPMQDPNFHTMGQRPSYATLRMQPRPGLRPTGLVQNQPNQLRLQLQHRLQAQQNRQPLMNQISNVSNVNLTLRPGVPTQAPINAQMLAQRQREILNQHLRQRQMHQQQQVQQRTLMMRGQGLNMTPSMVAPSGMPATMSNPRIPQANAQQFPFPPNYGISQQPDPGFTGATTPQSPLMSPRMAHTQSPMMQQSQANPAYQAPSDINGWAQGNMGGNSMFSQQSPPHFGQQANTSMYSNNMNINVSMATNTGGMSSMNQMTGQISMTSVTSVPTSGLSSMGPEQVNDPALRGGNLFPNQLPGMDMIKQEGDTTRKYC

Chain of Nuclear receptor subfamily 5 group A member 2 (Homo sapiens) (O00482 whole entry, looked up): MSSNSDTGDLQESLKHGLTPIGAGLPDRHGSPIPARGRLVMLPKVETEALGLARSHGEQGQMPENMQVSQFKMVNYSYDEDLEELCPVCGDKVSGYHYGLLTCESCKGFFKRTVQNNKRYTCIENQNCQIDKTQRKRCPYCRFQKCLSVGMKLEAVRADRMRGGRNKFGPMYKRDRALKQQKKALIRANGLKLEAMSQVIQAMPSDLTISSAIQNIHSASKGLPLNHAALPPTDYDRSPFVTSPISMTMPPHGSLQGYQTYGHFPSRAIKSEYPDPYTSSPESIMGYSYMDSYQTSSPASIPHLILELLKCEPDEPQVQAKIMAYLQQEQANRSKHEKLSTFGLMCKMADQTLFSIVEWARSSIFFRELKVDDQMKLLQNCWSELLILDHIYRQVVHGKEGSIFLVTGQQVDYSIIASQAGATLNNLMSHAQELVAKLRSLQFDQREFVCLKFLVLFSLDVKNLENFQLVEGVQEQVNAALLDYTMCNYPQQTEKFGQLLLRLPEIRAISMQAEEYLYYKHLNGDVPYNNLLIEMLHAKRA
Chain of Steroidogenic factor 1 (Homo sapiens) (Q13285 whole entry, looked up, the tested form may be a part): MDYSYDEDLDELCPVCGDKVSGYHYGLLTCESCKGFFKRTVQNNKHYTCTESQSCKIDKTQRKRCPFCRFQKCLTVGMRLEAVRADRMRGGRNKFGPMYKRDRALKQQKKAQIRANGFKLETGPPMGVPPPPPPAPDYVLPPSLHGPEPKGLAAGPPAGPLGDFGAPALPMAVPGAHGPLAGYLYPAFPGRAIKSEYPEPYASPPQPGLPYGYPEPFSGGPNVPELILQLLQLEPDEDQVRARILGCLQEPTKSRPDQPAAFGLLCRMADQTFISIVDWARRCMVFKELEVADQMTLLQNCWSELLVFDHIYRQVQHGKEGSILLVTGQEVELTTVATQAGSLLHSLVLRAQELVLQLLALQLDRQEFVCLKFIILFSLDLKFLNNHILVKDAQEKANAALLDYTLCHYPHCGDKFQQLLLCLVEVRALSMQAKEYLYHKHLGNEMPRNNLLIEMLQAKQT
Chain of Nuclear receptor coactivator 3 (Homo sapiens) (Q9Y6Q9 whole entry, looked up, the tested form may be a part): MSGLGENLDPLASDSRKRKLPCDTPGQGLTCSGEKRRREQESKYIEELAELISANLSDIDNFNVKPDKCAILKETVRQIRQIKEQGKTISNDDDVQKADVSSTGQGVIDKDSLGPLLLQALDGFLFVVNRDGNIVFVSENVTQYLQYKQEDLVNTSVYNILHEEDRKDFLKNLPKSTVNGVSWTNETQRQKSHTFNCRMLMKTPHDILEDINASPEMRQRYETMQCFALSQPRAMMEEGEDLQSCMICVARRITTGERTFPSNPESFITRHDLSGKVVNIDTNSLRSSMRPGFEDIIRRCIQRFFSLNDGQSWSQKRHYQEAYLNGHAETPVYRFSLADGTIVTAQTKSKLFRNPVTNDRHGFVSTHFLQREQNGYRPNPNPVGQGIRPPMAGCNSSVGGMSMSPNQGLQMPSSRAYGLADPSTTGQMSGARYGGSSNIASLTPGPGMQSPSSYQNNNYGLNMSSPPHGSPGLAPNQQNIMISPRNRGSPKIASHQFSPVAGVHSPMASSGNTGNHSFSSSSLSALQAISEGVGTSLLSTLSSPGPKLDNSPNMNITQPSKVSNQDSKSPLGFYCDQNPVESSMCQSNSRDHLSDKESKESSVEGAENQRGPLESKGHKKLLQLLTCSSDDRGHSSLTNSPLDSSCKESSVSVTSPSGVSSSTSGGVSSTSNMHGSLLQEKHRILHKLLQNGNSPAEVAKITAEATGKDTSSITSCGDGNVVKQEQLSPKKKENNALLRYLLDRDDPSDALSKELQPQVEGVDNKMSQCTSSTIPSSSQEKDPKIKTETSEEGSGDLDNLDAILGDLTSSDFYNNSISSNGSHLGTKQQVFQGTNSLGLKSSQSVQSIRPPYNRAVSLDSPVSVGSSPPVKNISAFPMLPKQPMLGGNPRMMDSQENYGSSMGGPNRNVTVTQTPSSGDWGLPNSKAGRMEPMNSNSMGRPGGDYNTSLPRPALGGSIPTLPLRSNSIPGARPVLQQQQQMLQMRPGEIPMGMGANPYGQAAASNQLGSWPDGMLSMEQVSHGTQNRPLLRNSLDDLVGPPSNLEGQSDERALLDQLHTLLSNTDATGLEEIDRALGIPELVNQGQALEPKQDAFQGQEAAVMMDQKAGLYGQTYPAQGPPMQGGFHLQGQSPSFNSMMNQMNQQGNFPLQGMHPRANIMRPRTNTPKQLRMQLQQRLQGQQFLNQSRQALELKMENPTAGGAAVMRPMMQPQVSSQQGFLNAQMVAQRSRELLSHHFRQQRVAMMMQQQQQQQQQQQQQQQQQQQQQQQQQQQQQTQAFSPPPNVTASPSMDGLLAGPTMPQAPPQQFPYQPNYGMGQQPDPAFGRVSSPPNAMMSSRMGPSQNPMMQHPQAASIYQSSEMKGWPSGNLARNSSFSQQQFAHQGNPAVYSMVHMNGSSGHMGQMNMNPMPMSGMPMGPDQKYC

Row | Compound | inhibition [1] | inhibition [2] | inhibition [3] | inhibition [4] | inhibition [5] | inhibition [6] | inhibition [7] | inhibition [8]
1 | Cc1cc(C)c(S(=O)(=O)/N=C2\C=C(Nc3ccc(C(=O)O)cc3)C(=O)c3ccccc32)c(C)c1 | 12.8% | 11.8% | 40.8% (active) | 61.8% (active) | 61% (active) | 43.8% (active) | 6.44% | 1.79%
2 | CC(C)CCOc1cccc(OCC(=O)Nc2ccncc2)c1 | -1.73% | 35.9% (active) | 21.4% | 61% (active) | 60.3% (active) | 58.9% (active) | 27.6% | 38%
3 | CCC1C/C(=C\c2cccnc2)C(=O)/C(=C/c2cccnc2)C1 (configuration not stated) | 15.6% | 78.6% (active) | 60.2% (active) | 103% (active) | 97.7% (active) | 90.7% (active) |  | 
4 | C[C@H]1CCC/C=C/[C@@H]2C[C@H](O)C[C@H]2[C@H](O)[C@H](S(=O)c2ccc(O)cc2)CC(=O)O1 (some centres not stated) | 71.7% (active) | 77.6% (active) | 77.7% (active) | 84.4% (active) | 76.6% (active) | 77.6% (active) |  | 
5 | c1ccc(-c2csc3ncnc(NCC4COc5ccccc5O4)c23)cc1 (configuration not stated) | 8.5% | 53% (active) | 34.8% (active) | 57.8% (active) | 62.5% (active) | 60.4% (active) |  | 
6 | Cc1cc(C)c[n+](C(C)C(=O)c2ccc(-c3ccccc3)cc2)c1 (configuration not stated) | 16.9% | 40.2% (active) | 29.7% (active) | 81.4% (active) | 66.4% (active) | 64.2% (active) |  | 
7 | Brc1ccc(C2=Nn3c(nnc3-c3n[nH]c4c3CCC4)SC2)cc1 | 26% | -11.4% | 50.6% (active) | 49% (active) | 51% (active) | -33.2% |  | 
8 | CN(c1ccccc1)S(=O)(=O)c1cccc(C(=O)OCC(=O)Nc2ccc(C(N)=O)cc2)c1 | 6.76% | -5.87% | 16.5% | 1.26% | 10% | -16.3% |  | 
9 | Cn1c(CCN2CCN(c3ccccn3)CC2)nc2cc(NC(=O)COc3ccc(Cl)cc3)ccc21 | 18% | 33.9% (active) | 29.2% (active) | 49.8% (active) | 51.4% (active) | 51.6% (active) |  | 
10 | c1ccc(CNc2nc(-c3ccccn3)nc3ccccc23)cc1 | 21.8% | 29.9% (active) | 68.7% (active) | 76.8% (active) | 84.3% (active) | 66.5% (active) |  | 
11 | O=C(NCc1cccnc1)/C(=C\c1ccc(-c2cccc(Cl)c2)o1)S(=O)(=O)c1ccccc1 | 37.8% | 13.6% | 61.8% (active) | 87.1% (active) | 89.3% (active) | 74.9% (active) | 44% (active) | 53.1% (active)
12 | Cc1ccc2c(c1C)-c1c(ccc(C)c1C)C(=O)C2=O | 58% (active) | 34.3% (active) | 64.4% (active) | 72% (active) | 80.5% (active) | 73.8% (active) |  | 
13 | Cc1ncc(CO)c(/C=N/NC(=O)c2cc3c(s2)CCCC3)c1O | 40.9% | 27.7% | 76.8% (active) | 94.7% (active) | 77.2% (active) | 82.6% (active) |  | 
14 | CCNc1nc(NC(C)(C)C)nc(SC(C(C)=O)C(C)=O)n1 | 23.3% | 32% (active) | 60.2% (active) | 72.4% (active) | 64.2% (active) | 49.4% (active) |  | 
15 | COC1C(=O)CCC2(CO2)C1(O)C1(C)OC1CC=C(C)C (configuration not stated) | 39.3% | 40.8% (active) | 33.8% (active) | 43% (active) | 39.6% | 42% (active) |  | 
16 | CC(=O)Nc1ccc(Oc2sc(C(=O)c3ccccc3)c(N)c2C#N)cc1 | 20.5% | -3.87% | 35.8% (active) | 70.9% (active) | 66.7% (active) | 7.59% | 14.6% | 32.6%
17 | Cc1ccccc1C(=O)N/N=C/c1ccc([N+](=O)[O-])s1 | 6.45% | 8.35% | 46.1% (active) | 73.2% (active) | 65% (active) | 24.8% | 64.2% (active) | 63.1% (active)
18 | Cc1ccc(CSC(Nc2ccc(F)cc2)=C(C#N)C#N)cc1 | 4.71% | 28.5% | 19.4% | 59.8% (active) | 59.9% (active) | 45% (active) | 12.8% | 31.9%
19 | c1ccc(C[n+]2cccc3c4ccccc4ccc32)cc1 | 32.6% | 54.8% (active) | 41.7% (active) | 83.4% (active) | 74.3% (active) | 70.4% (active) |  | 
20 | CC(=O)c1cn(CC(=O)Nc2ccc(C)cc2C)c2ccccc12 | 11.1% | 28.2% | 11.3% | 71.5% (active) | 64.5% (active) | 47.4% (active) |  | 
21 | C/C(=N\NC(N)=S)C12CC3CC(CC(C3)C1)C2 | 41.6% | 32.8% (active) | 20.4% | 66.1% (active) | 71.4% (active) | 48.1% (active) | 9.52% | 26.9%

Row | Compound | inhibition [1] | inhibition [2] | inhibition [3] | inhibition [4] | inhibition [5] | inhibition [6] | inhibition [7] | inhibition [8]
22 | Cc1cc(Br)c(OCc2ccc(C(=O)N/N=C/c3ccc[nH]3)cc2)c(Br)c1 | 51.8% (active) | 71.7% (active) | 76.5% (active) | 101% (active) | 88.5% (active) | 85.5% (active) |  | 
23 | Cc1ccc(S(=O)(=O)/C(=C/Cl)NC(=O)c2ccccc2)cc1 | 26% | 26.9% | 42.9% (active) | 57.7% (active) | 51.5% (active) | 38.8% (active) | 38.9% (active) | 60.8% (active)
24 | COc1cc(/C=C/C(=O)c2ccc(C)cc2)ccc1OCC#N | 31.2% | 41.2% (active) | 23.6% | 29.3% | 36.5% | 44.4% (active) | 28% | 29.4%
25 | O=C(OCC12CC3CC(CC(C3)C1)C2)c1ccc(NCc2cc(O)ccc2O)cc1 | 88.3% (active) | 47.5% (active) | 48.6% (active) | 56.9% (active) | 67.2% (active) | 72.7% (active) | 97% (active) | 96.5% (active)
26 | CCOc1ccc(Nc2cc(C)nc(-n3nc(C)cc3C)n2)cc1 | 32.9% | 8.98% | 46.8% (active) | 52.9% (active) | 64.8% (active) | 57.4% (active) | -8.07% | 16.3%
27 | O=C(CCl)N(c1ccccc1)C1CCCCC1 | 30.5% | -7.5% | 43.5% (active) | 70.4% (active) | 66.2% (active) | 16.5% | 55.6% (active) | 57.8% (active)
28 | O=C(Nc1ccc(F)cc1)Nc1cc(OCC(F)(F)F)cc(OCC(F)(F)F)c1 | 17% | 29.6% (active) | 53.8% (active) | 98.5% (active) | 75.6% (active) | 78% (active) |  | 
29 | S=C(NCCCc1cnc[nH]1)NCCCN(Cc1ccc(Cl)cc1)c1ccc(Br)cn1 | 83.9% (active) | 57.4% (active) | 91.2% (active) | 102% (active) | 96.4% (active) | 82.4% (active) | -0.33% | 51.4% (active)
30 | CC(=O)c1c(C)[nH]c(C(=O)OCC(=O)Nc2ccc(Cl)cc2[N+](=O)[O-])c1C | 9.25% | 38% (active) | 22% | 59.6% (active) | 62.2% (active) | 54.5% (active) |  | 
31 | O=C1Cc2c([nH]c3ccc([N+](=O)[O-])cc23)-c2ccccc2N1 | 91.9% (active) | 88.9% (active) |  |  |  |  | 23.5% | 51% (active)
32 | CC[C@@]1(O)C(=O)OCc2c1cc1n(c2=O)Cc2cc3c(CN(C)C)c(O)ccc3nc2-1 | 89.8% (active) | 53.2% (active) |  | 99.7% (active) | 85.7% (active) |  | 32.9% | 46%
33 | COc1ccc2nc(C)cc(Sc3nc4ccccc4s3)c2c1 | 28.2% | 18.1% |  |  |  |  | 26% | 51.3% (active)
34 | COc1ccc(C(=O)C(CCC(CNC(C)(C)C)C(=O)c2ccc(OC)cc2)CNC(C)(C)C)cc1 (configuration not stated) | -9.42% | 4.54% |  |  |  |  | 10.4% | 20.1%
35 | O=S(=O)(c1ccc(F)cc1)c1snnc1-c1ccccc1 | 29% | 8.39% |  |  |  |  | 27.8% | 28.7%
36 | O=C(/C=C\Nc1ccc2c(c1)OCO2)c1ccccn1 | 22.5% | 14.7% |  |  |  |  | 29.3% | 62% (active)
37 | Cn1c(/C=C/c2ccc(Br)cc2)c([N+](=O)[O-])c(=O)n(C)c1=O | 45.2% (active) | 47.8% (active) |  |  |  |  | 15.8% | 40.7%
38 | Cc1ccc(C2=NN(C(=O)CCl)C(c3ccco3)C2)o1 (configuration not stated) | 38.2% | 7.74% |  |  |  |  | 15.3% | 51.2% (active)
39 | CCCCCCC[N+](CC)(CC)CCCCc1ccc(Cl)cc1 | 22.1% | 28.2% |  | 79% (active) | 66.2% (active) |  |  | 
40 | Cc1ccc(/C=C2\SC(=S)N(CCCC(=O)Nc3ccc(O)cc3)C2=O)cc1 | 18.4% | 10.3% |  |  |  |  | 36.9% (active) | 69.4% (active)
41 | O=c1cc(CCl)nc(Cc2c(Cl)cccc2Cl)[nH]1 | 21.2% | -8.27% |  |  |  |  | 16.8% | 54.1% (active)
